PubChem BioAssay (Tox21)
Results filed as inconclusive are left out. The source made the active and inactive calls. Unless noted, the call rests on the fitted dose curve; in most records, active means well fitted curve in the direction sought with a large enough effect in the repeat runs; inconclusive means weak or mixed curves; inactive means no such curve, though single readings can be large; an effect the other way counts as inactive or inconclusive.

How the values were obtained:
[1] = qHTS assay to identify small molecule antagonists of the androgen receptor (AR) signaling pathway using the MDA cell line in the presence of 0.5 nM R1881 - cell viability counter screen (AID 1259242); further: nearly all actives have a fitted effect of over 45% in size
In short: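 qHTS format. MDA-kb2 (MMTV-luc, AR/GR responsive) + cpd + 0.5 nM R1881 final, 16 hr 37C/0% CO2 → CellTiter-Fluor 30 min → fluorescence intensity.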

[2] = target: Estrogen receptor (Homo sapiens) (UniProt P03372); assay: qHTS assay to identify small molecule antagonists of the estrogen receptor alpha (ER-alpha) signaling pathway using the BG1 cell line in the presence of 0.1 nM 17-beta-estradiol (AID 1259244); further: nearly all actives have a fitted effect of over 50% in size
Chain of Estrogen receptor (Homo sapiens) (P03372 whole entry, looked up): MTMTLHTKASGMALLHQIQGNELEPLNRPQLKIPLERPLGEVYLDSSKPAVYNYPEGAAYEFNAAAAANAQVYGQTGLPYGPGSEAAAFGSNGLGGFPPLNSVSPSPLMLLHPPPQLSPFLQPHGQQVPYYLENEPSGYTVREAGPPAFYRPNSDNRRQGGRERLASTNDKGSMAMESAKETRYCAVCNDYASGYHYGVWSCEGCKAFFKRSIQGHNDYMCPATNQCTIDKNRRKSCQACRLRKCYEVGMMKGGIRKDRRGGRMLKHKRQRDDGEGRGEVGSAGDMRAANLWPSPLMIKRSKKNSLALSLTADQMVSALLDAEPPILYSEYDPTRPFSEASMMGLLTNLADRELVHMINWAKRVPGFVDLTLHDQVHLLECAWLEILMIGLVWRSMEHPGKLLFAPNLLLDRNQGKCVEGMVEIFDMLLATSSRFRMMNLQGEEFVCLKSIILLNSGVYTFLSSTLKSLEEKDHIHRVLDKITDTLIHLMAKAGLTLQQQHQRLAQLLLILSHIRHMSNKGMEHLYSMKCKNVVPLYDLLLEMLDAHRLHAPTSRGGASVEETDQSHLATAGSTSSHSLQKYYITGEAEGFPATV
In short: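 Reporter is a stably transfected luciferase under four estrogen responsive elements in VM7Luc4E2 cells expressing native full-length ER-alpha; inhibition of 0.1 nM (final) 17beta-estradiol-driven signal over 22 h is read by luminescence.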

[3] = qHTS assay to identify small molecule phospholipidosis (PLD) inducers (AID 1259344; active means well fitted curve in the direction sought with a large enough effect; an effect the other way counts as inactive or inconclusive)
In short: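 After 4 h attachment on collagen I, HepG2 cells were dosed with compound alongside LipidTOX Red, kept 24 h at 37 C, fixed, and imaged for lamellar phospholipid pits.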

[4] = qHTS assay to identify small molecule HDAC inhibitors (AID 1259364);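 further: wild-type HCT-116 cells with endogenous class I/II HDAC activity; top concentration of the series differs between compounds; nearly all actives have a fitted effect of over 45% in size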
In short: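 Quantitative high-throughput format: overnight-seeded HCT-116 cells got compounds for 2 hr at 37C; HDAC-Glo I/II reagent added, 30 min RT, luminescence measured.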

[5] = qHTS assay to identify small molecule HDAC inhibitors - cell viability counter screen (AID 1259365); further: series mostly up to about 92 µM; nearly all actives have a fitted effect of over 50% in size
In short: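 To flag cytotoxic hits, 1,500 wild-type HCT-116 cells per well, plated the day before, receive test compounds for 2hr at 37 C before CellTiter-Glo reagent and a luminescence read.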

[6] = qHTS assay to identify small molecule agonists of the sonic hedgehog signaling (Shh) pathway - cell viability counter screen (AID 1259366); further: nearly all actives have a fitted effect of over 50% in size
In short: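 Fluorescence from CellTiter-Fluor reports live cells in this counter screen. NIH/3T3-derived Gli1-Luc reporter cells receive test compounds for 24hr at 37C; reagent goes in at 23hr.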

[7] = qHTS assay to identify small molecule antagonists of the sonic hedgehog signaling (Shh) pathway - cell viability counter screen (AID 1259367); further: nearly all actives have a fitted effect of over 55% in size
In short: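 Conditioned medium drove Shh signaling in 3T3 Gli1-Luc cells exposed to compounds at 37C and 5% CO2. Viability was determined from CellTiter-Fluor fluorescence, with reagent incubated 1 hr after 23 hr of treatment.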

[8] = qHTS assay to identify small molecule agonists of the sonic hedgehog signaling (Shh) pathway (AID 1259368; calls by dose curve;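 further: NIH/3T3-derived 3T3Gli1-Luc cells carrying a stable Gli1-driven firefly luciferase reporter; series mostly up to about 92 µM; nearly all actives have a fitted effect of over 15% in size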)
In short: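 Quantitative high-throughput format using a Gli1-driven firefly luciferase reporter line derived from NIH/3T3 cells. After a 24 hr compound treatment at 37 C and 5% CO2, luminescence reported Gli1 response element activity.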

[9] = qHTS assay to identify small molecule antagonists of the sonic hedgehog signaling (Shh) pathway (AID 1259369; calls by dose curve; further: nearly all actives have a fitted effect of over 45% in size)
In short: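 Stable Gli1-Luc reporter NIH/3T3 clone; quantitative HTS in stimulated mode with conditioned medium. Luminescence measured after 24hr compound treatment at 37 C.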

[10] = target: Estrogen receptor beta (Homo sapiens) (UniProt Q92731); assay: qHTS assay to identify small molecule antagonists of the estrogen receptor beta (ER-beta) signaling pathway (AID 1259378; active means well fitted inhibition curve with a large enough effect in the signal ratio in the repeat runs, not every such curve was filed as active; the % refers to the signal ratio)
Chain of Estrogen receptor beta (Homo sapiens) (Q92731 whole entry, looked up): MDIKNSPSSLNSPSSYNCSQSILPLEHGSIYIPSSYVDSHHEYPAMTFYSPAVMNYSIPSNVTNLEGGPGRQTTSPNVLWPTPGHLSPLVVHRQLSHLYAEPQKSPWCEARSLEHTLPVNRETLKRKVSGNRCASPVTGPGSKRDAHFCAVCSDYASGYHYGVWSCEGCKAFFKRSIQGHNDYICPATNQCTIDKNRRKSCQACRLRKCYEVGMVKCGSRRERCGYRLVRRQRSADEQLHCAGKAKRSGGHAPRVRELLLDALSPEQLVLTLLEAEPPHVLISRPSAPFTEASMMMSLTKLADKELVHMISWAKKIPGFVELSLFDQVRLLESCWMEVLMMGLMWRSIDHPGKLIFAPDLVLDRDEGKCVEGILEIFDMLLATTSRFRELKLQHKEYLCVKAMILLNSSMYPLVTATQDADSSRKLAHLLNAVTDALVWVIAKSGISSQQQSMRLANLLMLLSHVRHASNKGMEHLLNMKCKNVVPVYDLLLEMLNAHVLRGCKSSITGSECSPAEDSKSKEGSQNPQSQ
In short: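 ER-beta-UAS-bla HEK293T (GripTite) cells in 2% charcoal-stripped FBS medium were preincubated 6 hr at 37C, dosed with compound, then stimulated with 1 nM E2 (final) for 16 hr; beta-lactamase reporter read by B/G FRET fluorescence after 2 hr substrate loading.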

[11] = qHTS assay to identify small molecule agonists of the androgen receptor (AR) signaling pathway in the presence of an antagonist - cell viability counter screen (AID 1259379);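 further: MDA-kb2 human breast cancer cells carrying an MMTV luciferase reporter; series mostly up to about 92 µM; nearly all actives have a fitted effect of over 25% in size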
In short: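 Nilutamide-containing (3.0uM final) MDA-kb2 cultures, 3,000 cells/well, were treated with compounds across 15 concentrations. After 16 hr at 37C with no CO2, cell viability was determined by CellTiter-Fluor fluorescence in the luciferase assay wells.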

[12] = qHTS assay to identify small molecule agonists of the estrogen receptor beta (ER-beta) signaling pathway - cell viability counter screen (AID 1259380); further: nearly all actives have a fitted effect of over 30% in size
In short: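 Steps: plate ER-beta-UAS-bla HEK293T cells, rest 6 hr; add compounds in DMSO; incubate 16 hr at 37C, 5% CO2; add FRET substrate 2 hr; add CellTiter-Glo, wait 30 min at room temperature; read luminescence.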

[13] = qHTS assay to identify small molecule antagonists of the estrogen receptor beta (ER-beta) signaling pathway - cell viability counter screen (AID 1259382); further: series mostly up to about 92 µM; nearly all actives have a fitted effect of over 55% in size
In short: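 Viability is scored by CellTiter-Glo luminescence (30 min, room temperature) in ER-beta-UAS-bla HEK293T wells already read for reporter fluorescence. Compound exposure lasts 16 hr at 37C alongside 1nM 17-beta-estradiol in charcoal-stripped serum medium.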

[14] = qHTS assay to identify small molecule agonists or antagonists of the thyroid stimulating hormone receptor (TSHR) signaling pathway - wild type cell line counter screen (AID 1259384; calls by dose curve)
In short: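 Wild-type HEK293 cells were plated 18 h at 37 C/5% CO2, pin-dosed with compound plus Ro20-1724 medium, held 30 min at room temperature, then given cAMP-d2 and anti-cAMP-cryptate; fluorescence was read after 1 h. Fifteen concentrations, triplicate.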

[15] = target: Thyrotropin receptor (Homo sapiens) (UniProt P16473); assay: qHTS assay to identify small molecule antagonists of the thyroid stimulating hormone receptor (TSHR) signaling pathway (AID 1259385; calls by dose curve; further: nearly all actives have a fitted effect of over 20% in size)
Chain of Thyrotropin receptor (Homo sapiens) (P16473 whole entry, looked up): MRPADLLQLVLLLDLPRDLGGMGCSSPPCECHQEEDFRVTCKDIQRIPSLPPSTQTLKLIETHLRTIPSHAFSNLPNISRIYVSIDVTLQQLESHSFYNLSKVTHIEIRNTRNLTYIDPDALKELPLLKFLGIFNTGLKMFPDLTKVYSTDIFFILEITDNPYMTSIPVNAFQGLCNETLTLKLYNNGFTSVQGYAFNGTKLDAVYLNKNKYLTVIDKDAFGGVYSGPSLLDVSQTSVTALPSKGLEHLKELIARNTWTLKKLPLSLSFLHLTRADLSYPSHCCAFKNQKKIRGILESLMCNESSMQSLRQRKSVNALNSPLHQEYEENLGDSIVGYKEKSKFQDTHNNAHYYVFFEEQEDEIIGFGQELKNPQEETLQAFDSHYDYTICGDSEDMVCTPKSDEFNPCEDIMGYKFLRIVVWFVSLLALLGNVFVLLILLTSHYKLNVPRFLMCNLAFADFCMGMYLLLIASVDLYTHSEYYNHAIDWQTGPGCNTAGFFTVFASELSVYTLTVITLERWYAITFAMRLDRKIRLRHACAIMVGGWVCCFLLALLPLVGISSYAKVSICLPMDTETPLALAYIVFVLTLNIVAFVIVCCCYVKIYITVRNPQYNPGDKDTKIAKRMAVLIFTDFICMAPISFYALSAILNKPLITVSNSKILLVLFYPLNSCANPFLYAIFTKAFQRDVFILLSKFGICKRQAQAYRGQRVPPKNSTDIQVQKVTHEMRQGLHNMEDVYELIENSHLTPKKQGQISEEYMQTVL
In short: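 TSHR-HEK293 cells were plated and held 18 h at 37C/5% CO2, then given compound plus Ro20-1724 and stimulated with TSH at 1.5 ng/mL final. After 30 min at room temperature, cAMP was detected with cAMP-d2/anti-cAMP-cryptate (1 h) by fluorescence.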

[16] = qHTS assay to identify small molecule agonists of the estrogen receptor alpha (ER-alpha) signaling pathway in the presence of an antagonist - cell viability counter screen (AID 1259386);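 further: series mostly up to about 92 µM; cells exposed to compounds for 22 h at 37 °C before the viability read; nearly all actives have a fitted effect of over 30% in size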
In short: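 In this counter screen, compound effects on VM7Luc4E2 viability were tested in the presence of the antagonist ICI-182,780 at 10.0nM final. Compounds were dosed at 15 concentrations, exposure lasted 22hr, and the CellTiter-Fluor signal was read.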

[17] = target: Estrogen receptor beta (Homo sapiens) (UniProt Q92731); assay: qHTS assay to identify small molecule agonists of the estrogen receptor beta (ER-beta) signaling pathway (AID 1259377; active means well fitted activation curve with a large enough effect in the signal ratio in the repeat runs, not every such curve was filed as active; the % refers to the signal ratio)
In short: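 Screening used GripTite ER-beta-UAS-bla cells held in 2% charcoal-stripped FBS medium. After overnight (16 hr) compound incubation at 37C, beta-lactamase activity was detected with a FRET substrate by fluorescence.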

[18] = target: Estrogen receptor (Homo sapiens) (UniProt P03372); assay: qHTS assay to identify small molecule agonists of the estrogen receptor alpha (ER-alpha) signaling pathway in the presence of an antagonist (AID 1259383; calls by dose curve; further: top concentration of the series differs between compounds; nearly all actives have a fitted effect of over 15% in size)
In short: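 Readout was ERE-driven luciferase luminescence in VM7Luc4E2 cells, which express full-length ER-alpha endogenously. Compounds were tested at 15 concentrations for 22hr alongside 10.0nM ICI-182,780 (final concentration).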

Measured: Potency

CCN(Cc1ccc(Cl)nc1)/C(=C/[N+](=O)[O-])NC
inactive: [1] | [2] | [3] | [4] | [5] | [6] | [7] | [8] | [9] | [10] | [11] | [12] | [13] | [14] | [15] | [16]

CCS(=O)(=O)C(C)(C)S(=O)(=O)CC
inactive: [1] | [2] | [3] | [4] | [5] | [6] | [7] | [8] | [9] | [17] | [10] | [11] | [12] | [13] | [18] | [14] | [16]

CC(CCc1ccccc1)NC(C)C(O)c1ccc(O)cc1 (stereo not drawn)
inactive: [1] | [2] | [3] | [4] | [5] | [6] | [7] | [8] | [9] | [11] | [13] | [15] | [16]

Cc1coc2c1CCC(C)C2 (stereo not drawn)
inactive: [1] | [2] | [4] | [5] | [6] | [7] | [8] | [9] | [10] | [11] | [12] | [13] | [18] | [15] | [16]

N#Cc1ccncc1
inactive: [1] | [2] | [4] | [5] | [6] | [7] | [8] | [9] | [17] | [10] | [11] | [12] | [13] | [18] | [16]

COP(=S)(OC)Oc1c(Cl)cc(C)cc1Cl
inactive: [1] | [2] | [4] | [5] | [6] | [7] | [8] | [9] | [17] | [10] | [11] | [12] | [13] | [18] | [16]

O=C(O)c1cccc(Cl)c1
inactive: [1] | [2] | [4] | [5] | [6] | [7] | [8] | [9] | [17] | [10] | [11] | [12] | [13] | [18] | [14] | [15] | [16]
